Pf growth 96h: inhibits malaria parasite growth, 96 h; AID 504834; Potency, µM (top dose mostly 28.7 µM), without a hit: at the highest dose activity change, negative = inhibition, most hits filed as inhibitors; actives 6.9% (n = 320,000); P. falciparum luciferase reporter growth, 96 h; active = well fitted inhibition curve with a large enough effect; inconclusive = small, poorly fitted or top-dose-only effect, or another doubt; inactive = no such curve, though single readings can be large or run the other way; note: potency is the fitted concentration of half-maximal effect; % is set by controls: 0 for no effect and ±100 for the full control effect
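Parasite growth measured via integrated firefly luciferase reporter in P. falciparum. Infected erythrocytes at 2% hematocrit, 0.05% parasitemia final were treated 96 hours at 37 C under 5% CO2, and luminescence was read.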
CHX counter: affects cycloheximide protein synthesis inhibition readout, counter-screen | max response, % | actives 12% (n = 300,000) | AID 2314 | cell reporter, cycloheximide protein synthesis inhibition counterscreen; in the data active = max response mostly above about 13%, no sharp cut-off; inactive = mostly below about 14%; note: read at 38.3 µM for the half of the compounds with a filed dose; 0% is about no effect
Pf growth 48h: inhibits P. falciparum growth in the first generation, 48 h. P. falciparum luciferase growth in erythrocytes, 48 h. Potency, µM (highest dose often 28.7 µM), without a hit: at the highest dose activity change, negative = inhibition, most hits filed as inhibitors. actives 5.9% (n = 310,000). AID 504832; active = well fitted inhibition curve with a large enough effect; inconclusive = small, poorly fitted or top-dose-only effect, or another doubt; inactive = no such curve, though single readings can be large or run the other way; note: potency is the fitted concentration of half-maximal effect; % is set by controls: 0 for no effect and ±100 for the full control effect
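First compound was added to culture medium, then infected red cells at 0.1% parasitemia and 2% hematocrit (final). After incubation at 37 C under 5% CO2, luciferase detection reagent was dispensed and light output recorded.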
Shiga toxin inh: inhibitors of Shiga toxin in Vero cells. inhibition, % at 38.7 µM. AID 2315. Vero cells, Shiga toxin protein synthesis inhibition reporter. actives 9.2% (n = 290,000); in the data active = inhibition mostly above about 28%, no sharp cut-off; inactive = mostly below about 43%; note: 0% is about no effect
NS1 inh: influenza NS1 inhibition; Potency, µM (doses to about 46.1 µM), inactives show top-dose activity, positive = more growth; actives 0.4% (n = 270,000); AID 2326; note: potency is the fitted concentration of half-maximal effect; actives are rising curves; nearly all actives have a fitted effect of over 50% in size
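Compounds were scored for reversing the slow growth caused by influenza A NS1 in S. cerevisiae, measured by optical density at 600 nm. Assay medium contained 2% galactose at pH 6.0; NS1-free yeast of the same strain were the positive control.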
SARS PLpro yeast: blocks SARS-CoV papain-like protease in a yeast assay; S. cerevisiae expressing SARS-CoV PLpro, growth rescue; Potency, µM (top dose mostly 32.9 µM), for the others: top-dose activity, positive = growth rescue, most hits filed as activators; actives 0.19% (n = 330,000); AID 485353; note: potency is the fitted concentration of half-maximal effect; 0% is about no effect; nearly all actives have a fitted effect of over 55% in size
Starred values were filed as active, the others as inactive; ? = inconclusive; / = no result given; [ ] = remark or other dose. A selection: hits, their analogues and other compounds. The true share with any hit is near 21%. Unless noted, calls come from the whole dose curve.

SMILES | Pf growth 96h | CHX counter | Pf growth 48h | Shiga toxin inh | NS1 inh | SARS PLpro yeast
CSc1ccccc1NC(=O)COc1ccc(Cl)cc1Cl | ? | 17* | 10% | 43* | -7% | 5%
CSc1ccc(CNC(=O)C2Cc3cc(S(=O)(=O)N4CCCC4)ccc3N2C(C)=O)cc1 (stereo unspecified) | -2% | 2 | -10% | -7 | -3% | 7%
Cc1ccc(Nc2ccc(S(=O)(=O)N3CCOCC3)cc2[N+](=O)[O-])c(C)c1 | -99% | -2 | ? | -3 | 11% | 12%
O=C(NCc1cccs1)C1CCCN(c2nc3ccccc3o2)C1 (stereo unspecified) | 5.2µM* | -2 | ? | 3 | -36% | -14%
COc1cc2c(cc1OC)CN(C(=O)CN1CCN(S(=O)(=O)c3ccc(C)c(C)c3)CC1)CC2 | 13µM* | -11 | ? | 13 | -9% | -3%
O=C(/C=C/c1ccccc1Cl)Nc1ccccc1 | 73% | 37* | 228% | 60* | -63% | -6%
O=C(N/N=C/c1ccsc1)c1ccc2c(c1)OCO2 | 75% | / | 168% | / | / | -1%
CC(=O)Nc1ccc(OCC(O)Cn2c3ccccc3c3ccccc32)c(C)c1 (stereo unspecified) | 10µM* | -2 | ? | -15 | 2% | -1%
O=C(C[n+]1ccc(C(=O)NCc2ccccc2)cc1)c1ccc(OC(F)F)cc1 | -24% | -3 | 1% | -4 | / | 1%
c1ccc(-c2csc3ncnc(NCc4ccccn4)c23)cc1 | ? | -3 | ? | -6 | -7% | 0%
Cc1c(Cl)c(C(=O)NNC(=S)Nc2ccccc2)nn1C | / | 31* | 78% | 64* | -16% | -4%
CC(=O)Nc1ccc(N(C(=O)Cc2c[nH]c3ccccc23)C(C(=O)NC2CCCCC2)c2ccco2)cc1 (stereo unspecified) | 2% | 1 | ? | -22 | 25% | 2%
N#CCSc1nnc(-c2ccccc2O)n1CCc1ccccc1 | 20% | 6 | -10% | -15 | -2% | 0%
Cc1c(CCOC(=O)CC23CC4CC(CC(C4)C2)C3)sc[n+]1Cc1ccccc1 | ? | 2 | 7.4µM* | -14 | 14% | -5%
COc1ccccc1N1CCN(S(=O)(=O)CCNC(=O)c2cccc(F)c2)CC1 | -6% | / | -26% | / | / | 5%
CC1CCN(c2nc3ccc(C(=O)N4CCN(Cc5ccccc5)CC4)cc3s2)CC1 | -17% | 52* | / | 85* | 0% | -1%
COc1ccc(CCNC(=O)CN2C(=O)NC3(CCCCC3C)C2=O)cc1 (stereo unspecified) | / | / | / | / | / | 2%
O=[N+]([O-])c1cccc2ccc(/C=C/c3ccc(F)cc3)nc12 | -79% | 131* | ? | 95* | 5% | 11%
Cc1ccc(N(C(=O)c2nsc(Cl)c2Cl)C(C(=O)NC2CCCC2)c2ccc(O)cc2)cc1C (stereo unspecified) | 53% | 9 | ? | -6 | ? | 13%
Cc1cc(N)n2nc(C)c(-c3ccccc3)c2n1 | 82% | 13* | ? | 21 | -180% | -45%
CCOc1cc(/C=C/c2ccc3cccc([N+](=O)[O-])c3n2)ccc1O | -19% | 13* | -16% | 19 | 11% | -1%
CCOc1ccc(N(CC(=O)Nc2ccccc2OCC)S(=O)(=O)c2c(C)noc2C)cc1 | 12µM* | -1 | ? | 16 | 24% | -2%
CNc1ccc(Br)cc(C(=O)/C=C/c2ccc3c(c2)OCO3)c1=O | ? | 25* | 15% | 74 | 4% | -11%
Cc1nc(N/N=C/c2ccccn2)sc1C | -100% | 7 | -71% | 0 | -47% | -86%
O=C(CCN1CCCC1)c1cccs1 | -20% | 6 | ? | -6 | 5% | -1%
SMILES | Pf growth 96h | CHX counter | Pf growth 48h | Shiga toxin inh | NS1 inh | SARS PLpro yeast
O=C(Nc1ccc(Br)cc1)c1cccc2c1C(=O)N(C1CCCCC1)C2 | 19% | -2 | ? | 9 | -6% | -4%
Cc1ccc2c(c1)N(CCC(=O)NC1CCCCC1)C(=O)CO2 | -7% | -4 | -2% | -3 | 14% | 2%
Cc1nnc(SCC(=O)NC2CCCc3c2cnn3-c2ccccc2F)o1 (stereo unspecified) | ? | -1 | 8% | -3 | 15% | -1%
CCOc1ccccc1NC(=O)CSc1nnc(-c2ccccn2)n1Cc1ccco1 | 3.7µM* | 6 | ? | -6 | -118% | 0%
O=C(COC(=O)c1ccc2[nH]c3c(c2c1)CCCC3)Nc1ccccc1 | 17% | 16* | -3% | 42* | 10% | -9%
CCCCn1c(N)c(N(CCOC)C(=O)c2sc3cc(F)ccc3c2Cl)c(=O)[nH]c1=O | 2% | / | ? | / | / | 3%
O=C(c1ccc2c(c1)OCO2)C1CCCN(Cc2ccc(OC(F)F)cc2)C1 (stereo unspecified) | 10µM* | 0 | 25% | -6 | 1% | -4%
CCOc1ccc(CCNC(=O)C2CCCN2C(=O)OCc2ccccc2)cc1OCC (stereo unspecified) | 24% | 1 | -12% | 20 | / | 1%
CCc1noc(C)c1C(=O)Nc1cc(S(=O)(=O)N2CCOCC2)ccc1OCC(F)(F)F | -9% | / | -1% | / | / | 2%
O=c1[nH]c(-c2ccccc2)c(-c2ccccc2)o1 | 1% | -3 | / | 18 | 3% | 1%
COc1ccc(OC)c(S(=O)(=O)N2CCN(c3ccccn3)CC2)c1 | -24% | -6 | -3% | 12 | -37% | -2%
CNC(=S)N(Cc1ccc(Cl)cc1)Cc1cccs1 | -32% | -3 | 6% | 17 | 3% | 0%
Cc1ccc(NC(=O)CN2C(=O)NC3(CCCC3)C2=O)c(Cl)c1 | 34% | -2 | -3% | -11 | 19% | 19%
O=C(C[n+]1cc(-c2ccccc2)n2c1CCC2)N1c2ccccc2Sc2ccccc21 | ? | 9 | 4.1µM* | 13 | 12% | 0%
Brc1ccc(COc2ncnc3ccccc23)cc1 | -25% | 7 | 0% | -3 | -7% | -3%
Nc1c(N(CCC2=CCCCC2)C(=O)c2ccc([N+](=O)[O-])o2)c(=O)[nH]c(=O)n1Cc1ccccc1 | ? | / | 10µM* | / | / | 1%
Cc1c(C(=O)N2CCN(Cc3ccccc3)CC2)oc2c1C(=O)CC(C)(C)C2 | -26% | 5 | ? | 7 | 3% | 2%
C=CCOc1cccc(C2C(C(=O)c3ccc(C)o3)=C(O)C(=O)N2CCN(C)C)c1 (stereo unspecified) | 3.7µM* | -2 | -13% | -8 | -2% | 1%
CC1CCCCC12NC(=O)N(CC(=O)OCc1ccccc1F)C2=O (stereo unspecified) | / | / | / | / | / | -6%
COc1ccccc1N(/N=C1\Sc2ccccc2C1=O)C(C)=O | -21% | 24* | -9% | 60* | 5% | 1%
COC(=O)c1ccc(CSc2nnc(NC(=O)C3CC(=O)N(Cc4ccc(C)cc4)C3)s2)cc1 (stereo unspecified) | -15% | -1 | -3% | -6 | ? | 4%

Source: PubChem
